Measured values as given in ChEMBL document CHEMBL1961873, “Compounds: GSK PKIS; Assays: Nanosyn kinase panel” (2012).
Values joined by “and” are separate entries in the source; they are usually repeats but may differ in a detail not shown here. Equal entries are not always repeated.

target: Tyrosine-protein kinase JAK2 (Homo sapiens) (UniProt O60674); conditions: at 1 µM
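Also: mean JAK2 inhibition from the GSK PKIS screen, compounds tested at 1 µM.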

Tyrosine-protein kinase JAK2 (Homo sapiens), sequence (O60674 whole entry): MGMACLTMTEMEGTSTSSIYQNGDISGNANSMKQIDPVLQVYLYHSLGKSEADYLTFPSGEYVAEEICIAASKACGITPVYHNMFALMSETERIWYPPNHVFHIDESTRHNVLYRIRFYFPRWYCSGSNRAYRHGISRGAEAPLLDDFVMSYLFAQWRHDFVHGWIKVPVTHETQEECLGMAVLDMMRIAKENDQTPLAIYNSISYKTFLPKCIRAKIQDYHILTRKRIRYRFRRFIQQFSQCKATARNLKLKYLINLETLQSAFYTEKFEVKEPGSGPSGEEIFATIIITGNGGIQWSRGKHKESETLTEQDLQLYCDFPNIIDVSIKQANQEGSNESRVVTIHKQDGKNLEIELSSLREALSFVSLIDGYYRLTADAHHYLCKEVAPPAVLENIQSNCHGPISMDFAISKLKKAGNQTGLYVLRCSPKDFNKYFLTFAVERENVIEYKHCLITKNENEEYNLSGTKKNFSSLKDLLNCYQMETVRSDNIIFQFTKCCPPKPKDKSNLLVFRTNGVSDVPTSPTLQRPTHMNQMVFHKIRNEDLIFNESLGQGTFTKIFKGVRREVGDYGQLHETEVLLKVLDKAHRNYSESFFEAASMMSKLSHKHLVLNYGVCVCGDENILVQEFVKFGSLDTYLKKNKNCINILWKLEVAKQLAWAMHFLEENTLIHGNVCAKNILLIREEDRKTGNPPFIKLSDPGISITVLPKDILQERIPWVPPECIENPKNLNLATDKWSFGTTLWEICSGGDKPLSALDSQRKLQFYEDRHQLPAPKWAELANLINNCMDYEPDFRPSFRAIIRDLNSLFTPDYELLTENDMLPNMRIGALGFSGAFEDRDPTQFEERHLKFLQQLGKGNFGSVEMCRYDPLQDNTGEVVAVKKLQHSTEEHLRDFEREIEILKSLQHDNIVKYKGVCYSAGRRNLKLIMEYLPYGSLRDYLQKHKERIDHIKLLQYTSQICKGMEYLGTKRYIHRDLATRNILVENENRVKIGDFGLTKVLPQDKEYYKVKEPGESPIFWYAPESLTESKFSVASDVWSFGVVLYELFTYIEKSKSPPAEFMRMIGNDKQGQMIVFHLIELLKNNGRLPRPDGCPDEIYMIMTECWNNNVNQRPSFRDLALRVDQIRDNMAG

Structure (SMILES)	inhibition
CN1CCN(Cc2ccc(-c3cc4ncnc(Nc5ccc(OCc6cccc(F)c6)c(Cl)c5)c4s3)o2)CC1	0.57% and 0.86%
Cc1nnc(-c2cccc(-c3ccc(C(=O)NCC4CC4)cc3)c2)o1	2.79%
CCn1c(-c2nonc2N)nc2cncc(C(=O)NCCNC)c21	0.73%
COc1c(C(N)=O)cc(-c2ccc(Cl)cc2)cc1-c1ccc(S(N)(=O)=O)cc1	3.05%
COc1cc(N2CCN(C(C)C)CC2)ccc1Nc1nc(Nc2cccc3ncccc23)c2cc[nH]c2n1	0.72%
CS(=O)(=O)CCNCc1ccc(-c2ccc3ncnc(Nc4ccc(OCc5ccccc5)cc4)c3c2)o1	0.35%
Cc1c2ccc(N(C)c3ccnc(Nc4cccc(S(N)(=O)=O)c4)n3)cc2nn1C	6.46%
N#Cc1cccc(Nc2ncc(-c3ccccc3)o2)c1	0.35%
FC(F)(F)CNc1nccc(-c2cnn3ncccc23)n1	-0.82%
c1cnn2ncc(-c3ccnc(NCCCN4CCOCC4)n3)c2c1	1.4%
Cc1cc(O)cc(C)c1/C=C/c1cncc(C(N)=O)c1	2.93%
NC(=O)c1ccc2c(-c3ccnc(NCCCO)n3)c(-c3ccc(F)cc3)nn2c1	2.01%
Fc1cccc(COc2ccc(Nc3ncncc3C#Cc3ccccc3)cc2Cl)c1	2.01%
CCCNc1cccc(-n2ncc3c(N/N=C/c4ccncc4)ncnc32)c1	14.7%
COc1cccc(Nc2nccc(-c3cnn4ncccc34)n2)c1	29.2%
Cc1cc(O)cc(C)c1/C=C/c1cncc(C(=O)OC(C)(C)C)c1	3.69%
CS(=O)(=O)Nc1ccc(-c2ccc3c(NC(=O)C4CC4)n[nH]c3c2)cc1	2.88%
